Compound activity from PubChem.
Compounds with a hit are over-represented: about 13% of the library has one in this group of screens.
Pf growth 48h – Primary qHTS for delayed death inhibitors of the malarial parasite plastid, 48 hour incubation; actives 5.9% (n = 310,000); P. falciparum luciferase growth in erythrocytes, 48 h; Potency, µM (doses to about 28.7 µM), hits mostly inhibitors
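Firefly luciferase activity from engineered P. falciparum reports growth; inhibitors lower the luminescent signal. Cultures contained 2% hematocrit erythrocytes at 0.1% final parasitemia.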
Pf growth 96h – Primary qHTS for delayed death inhibitors of the malarial parasite plastid, 96 hour incubation. actives 6.9% (n = 320,000). Potency, µM (top dose mostly 28.7 µM), hits mostly inhibitors. P. falciparum luciferase reporter growth, 96 h
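Erythrocytes infected with luciferase-expressing P. falciparum were dispensed at 2% hematocrit and 0.05% parasitemia (final), then incubated with compounds 96 hours at 37 C in 5% CO2. Luminescence after detection reagent addition reported growth.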
HCV inh – qHTS Assay for Inhibitors of Hepatitis C Virus (HCV). Huh7.5.1 HCVcc-Cre infection, luciferase reporter, 44 h. Potency, µM (doses to about 41.8 µM), actives largely listed as inhibitors. actives 3.4% (n = 340,000)
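HCVcc-Cre virus at an moi near 0.5 was added right after compound to cells cultured 4 h from seeding (1,000 cells/well). Luciferase activity was determined 44 h later, 15 min after substrate addition at RT.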
HCMV inh – qHTS Assay for inhibitors of the human cytomegalovirus (HCMV); HFF cells, HCMV-luciferase reporter, 72 h; active compounds read low; activity change, negative = inhibition, % at 57.5 µM; actives 4.5% (n = 410,000); AID 1259415, 2018; in the data active means activity change below about -60%; inconclusive means no clear call, values can overlap the other calls; inactive means above about -39%
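Human foreskin fibroblasts infected with luciferase-reporter HCMV at MOI 1 PFU/cell, compounds at two doses. Luciferase measured 72 h post infection; normalized to buffer-only basal and Salinomycin (10uM) controls.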
Each line names hits and unclear results; the compound was inactive in the other large screens; ! = a repeat was not active. Unless noted, the call rests on the fitted dose curve; in most records, active means well fitted inhibition curve with a large enough effect; inconclusive means small, poorly fitted or top-dose-only effect, or another doubt; inactive means no such curve, though single readings can be large or run the other way.

O=C(Nc1ccc(N2CCOCC2)cc1)c1cccc(S(=O)(=O)N2CCCCCC2)c1	HCV inh inconclusive, HCMV inh inconclusive
N#C/C(=C\c1c[nH]c2ccc(Br)cc12)c1ccccn1	Pf growth 48h inconclusive, Pf growth 96h 9.3µM, HCV inh 11µM (no result: HCMV inh)
Clc1ccc(COC(Cn2ccnc2)c2ccc(Cl)cc2Cl)c(Cl)c1 (stereo not drawn)	Pf growth 48h 2.1µM, Pf growth 96h 1.7µM, HCV inh inconclusive, HCMV inh -61!
O=C(N/N=C/c1c(F)c(F)c(F)c(F)c1F)c1cccc(S(=O)(=O)N2CCOCC2)c1	none
CC1(C)CC(=O)C=C(C2CC2)C1=O	none (no result: Pf growth 48h, Pf growth 96h, HCV inh)
Cc1ccc(NC(=O)CCn2cccn2)cc1Cl	none (no result: Pf growth 48h, Pf growth 96h, HCV inh)
CCOc1ccc(C2=C(C=C(C#N)C#N)C(c3ccccc3)c3ccccc3O2)cc1 (stereo not drawn)	Pf growth 48h 3.7µM, HCV inh inconclusive
NC(=O)c1ccc(NC(=O)c2ccc(CN3CCOCC3)cc2)cc1	none (no result: Pf growth 48h)
Cc1ccc(C(CC(=O)NCC2(c3ccccc3)CCCC2)c2ccccc2)c(O)c1 (stereo not drawn)	none (no result: Pf growth 48h, Pf growth 96h, HCV inh)
O=C(Nc1cc(F)ccc1F)C1COc2ccccc2C1 (stereo not drawn)	none (no result: Pf growth 48h, Pf growth 96h, HCV inh)
COc1cc(C(=O)Nc2cccc(S(=O)(=O)N3CCCC3)c2)c([N+](=O)[O-])cc1OC	HCV inh inconclusive
COC(=O)[C@@H]1CCCN1C(=O)CCc1nnc(C2CCCCC2)o1	Pf growth 96h 16.5µM
c1ccc(Nc2c(-c3c[nH]c4ccccc34)nc3ccccn23)cc1	none (no result: Pf growth 48h, Pf growth 96h, HCV inh)
CC(=O)Nc1ccc2c3c(cccc13)C(=O)N(c1ccccc1)C2=O	HCMV inh -60
Cc1cc(-c2nnc(CCC(=O)NC(C)c3cccc4ccccc34)o2)no1 (stereo not drawn)	Pf growth 96h 11.7µM
COC(=O)C1=C(c2ccc3ccccc3c2)C[C@@H]2CC[C@H]1N2C(=O)NCCCOC(C)C	Pf growth 48h inconclusive, Pf growth 96h inconclusive
O=S(=O)(NCCc1ccccn1)c1ccc(F)c(F)c1	Pf growth 96h 5.22µM
NS(=O)(=O)c1ccc(NC(=O)N2c3ccccc3Sc3ccccc32)cc1	Pf growth 48h inconclusive, Pf growth 96h 2.3µM, HCMV inh -63
Cc1ccc(NC(=O)CSc2nn(-c3ccccc3)c(=S)s2)cc1S(=O)(=O)N(C)C	Pf growth 48h inconclusive, Pf growth 96h 3.29µM, HCV inh inconclusive, HCMV inh -77.6
CC(=O)Nc1cc(-c2cccnc2)cn2c(-c3cccc(C(F)(F)F)c3)cnc12	HCMV inh -62.0 (no result: Pf growth 48h, Pf growth 96h, HCV inh)
Cn1c(CCN2CCCCC2)nc2cc(NC(=O)COc3ccc(Cl)cc3)ccc21	Pf growth 48h inconclusive, Pf growth 96h inconclusive, HCV inh inconclusive, HCMV inh -69.8
C1=C(c2ccccc2)CCNC1	none
COc1ccc([C@@H](C)NC(=O)CCc2nnc(-c3cc(C)on3)o2)cc1	Pf growth 96h 2.94µM
O=C(Cn1ncc2c3ccccc3n(Cc3cccc(Cl)c3)c2c1=O)N1CCC2(CC1)OCCO2	Pf growth 48h 4.1µM, Pf growth 96h 4.7µM, HCV inh inconclusive
O=C(COc1cc2oc(=O)c3c(c2cc1Cl)CCC3)N1C[C@H]2C[C@@H](C1)c1cccc(=O)n1C2	Pf growth 48h inconclusive, Pf growth 96h inconclusive
CCN1C(=O)/C(=C2\SC(=S)N(CCCOC)C2=O)c2ccccc21	Pf growth 48h inconclusive, Pf growth 96h 10.4µM
Cc1ccc(C(NC(=O)N2CCOCC2)=C(Cl)Cl)cc1F	HCV inh 10µM, HCMV inh -69 (no result: Pf growth 96h)
Cc1cc(OCC(=O)NCc2cccnc2)c2c3c(c(=O)oc2c1)CCCC3	Pf growth 96h inconclusive, HCV inh 10µM
CN(Cc1ccccc1)C(=O)c1ccco1	Pf growth 96h 11.7µM
COc1ccccc1-c1cc(NC(C)=O)c2ncc(-c3cccc(C(F)(F)F)c3)n2c1	none (no result: Pf growth 48h, Pf growth 96h, HCV inh)
Cc1ccc2nc(C)cc(N/N=C/c3ccccc3O)c2c1	none
Cc1ccc(C(CCN(Cc2ccccc2)C(=O)c2ccco2)c2ccco2)cc1 (stereo not drawn)	Pf growth 48h inconclusive, Pf growth 96h 13.1µM, HCV inh inconclusive
CSc1c(CC(=O)Nc2ccccc2)n(Cc2ccccc2)c2ccccc12	Pf growth 48h 12µM, Pf growth 96h inconclusive
Cc1cc(N=Nc2c(O)c3ccccc3[nH]c2=O)ccc1N=Nc1ccc(C(=O)N(C)C)cc1	Pf growth 48h 1.9µM, Pf growth 96h 2.1µM
CCOc1ccc(C2C(C#N)=C(N)Oc3c2c(=O)oc2ccccc32)cc1 (stereo not drawn)	Pf growth 96h inconclusive
Cc1cc(N/N=C/c2ccc(O)cc2O)c2ccccc2n1	Pf growth 48h inconclusive, HCV inh inconclusive
O=C(Cc1cccs1)NNC(=S)NCc1ccco1	none
CCC1CCCCN1C(=O)CCc1nnc(C2CCCCC2)o1 (stereo not drawn)	Pf growth 96h inconclusive
CCc1ccccc1NC(=O)c1ccc2c(c1)N(Cc1cccc(Cl)c1)C(=O)c1ccccc1S2(=O)=O	none (no result: Pf growth 48h, Pf growth 96h, HCV inh)
COc1cc(C(=O)NCc2nnc(SCC(=O)Nc3cccc(C)c3)o2)cc(OC)c1OC	Pf growth 96h 7.4µM (no result: Pf growth 48h)
C=CCOc1ccc(/C=C2\SC(=Nc3cccnc3)NC2=O)cc1	Pf growth 48h inconclusive, Pf growth 96h 10µM
COC(=O)CN1C(=S)N(c2ccc(Cl)cc2)C(=O)C1CC(=O)Nc1ccc(Cl)cc1 (stereo not drawn)	none
CC(/C=N/NC(=O)CSc1nnc(SCc2ccccc2)s1)=C\c1ccco1	Pf growth 96h inconclusive
NC(=S)NN=C1c2cc(OCCN3CCOCC3)ccc2-c2ccc(OCCN3CCOCC3)cc21	Pf growth 48h 3.3µM, HCV inh 4µM (no result: HCMV inh)
N#CCc1ccc(NC(=O)c2ccc(CN3CCc4ccccc4C3)cc2)cc1	Pf growth 48h inconclusive, Pf growth 96h 8.3µM, HCV inh 2µM
COc1ccc(N(C(=O)COc2c(C)cccc2C)S(=O)(=O)c2ccc(Cl)cc2)cc1	none (no result: Pf growth 48h, Pf growth 96h, HCV inh)
COc1ccc(N2CCN(S(=O)(=O)c3ccc(-c4cc(C(F)(F)F)on4)s3)CC2)cc1	none (no result: Pf growth 48h, Pf growth 96h, HCV inh)
COc1ccccc1N1CCN(Cc2nc(-c3ccc(F)cc3)oc2C)CC1	Pf growth 48h inconclusive, Pf growth 96h inconclusive, HCV inh 22µM
Cc1ccc(CSc2nnc(SCC(=O)N/N=C/C=C/c3ccccc3[N+](=O)[O-])s2)cc1	HCMV inh -78
CC1(C)SC2C(N3C(=O)C(c4ccccc4)NC3(C)C)C(=O)N2C1C(=O)O (stereo not drawn)	none (no result: HCV inh, HCMV inh)
Cc1ccc(CSc2nnc(SCC(=O)N/N=C/C=C/c3ccco3)s2)cc1	Pf growth 96h inconclusive, HCMV inh -61
Cc1ccc(CN2CCCn3nc(C(=O)NCC(C)c4ccccc4)cc3C2=O)cc1 (stereo not drawn)	none (no result: Pf growth 48h, Pf growth 96h, HCV inh)
CC(=O)COc1cccc2ccc(/C=C/c3ccc(Br)s3)nc12	Pf growth 96h inconclusive, HCV inh 11µM
